# CYP2C19 inhib: blockers of cytochrome P450 2C19 activity – biochemical, luminescence, ADME assay, primary screen; CYP2C19 Supersomes, luciferin-H EGE luminescence, 30 min; 96,000 tested, 21% active; inhibition, % at 5 µM; AID 778, 2007; P33261;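 active means CYP2C19 inhibition above a set limit at 5 µM in the primary screen, cut at about 50% in these data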;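 further: plate controls were negative control wells for no effect and 2.5 mM tranylcypromine positive control for full effect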
# PostGolgi yeast: phenotypic screen on post-Golgi transport, primary screen. AID 739, 2007. 98,000 tested, 0.9% active. inhibition, % at 10 µM. post-Golgi transport phenotypic cell assay;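 further: yeast cells grown in 1536-well plates; yeast grown about 18 h at 30C before absorbance read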
# CYP2C9 activ: human CYP2C9 activators, primary screen, biochemical, luminescence; activation factor at 5 µM; AID 1024, 2008; recombinant CYP2C9, luciferin-H conversion; stronger effect = higher value; factor 1 = untreated enzyme, 0 = blocked; 96,000 tested, 1.4% active; Cytochrome P450 2C9 (Homo sapiens), P11712;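 active means activation factor of 2 or more for CYP2C9 at a 5 µM dose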;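 further: 0 = sulfaphenazole-blocked wells and 1 = vehicle-only wells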
# Target sequence (P11712 whole entry, looked up): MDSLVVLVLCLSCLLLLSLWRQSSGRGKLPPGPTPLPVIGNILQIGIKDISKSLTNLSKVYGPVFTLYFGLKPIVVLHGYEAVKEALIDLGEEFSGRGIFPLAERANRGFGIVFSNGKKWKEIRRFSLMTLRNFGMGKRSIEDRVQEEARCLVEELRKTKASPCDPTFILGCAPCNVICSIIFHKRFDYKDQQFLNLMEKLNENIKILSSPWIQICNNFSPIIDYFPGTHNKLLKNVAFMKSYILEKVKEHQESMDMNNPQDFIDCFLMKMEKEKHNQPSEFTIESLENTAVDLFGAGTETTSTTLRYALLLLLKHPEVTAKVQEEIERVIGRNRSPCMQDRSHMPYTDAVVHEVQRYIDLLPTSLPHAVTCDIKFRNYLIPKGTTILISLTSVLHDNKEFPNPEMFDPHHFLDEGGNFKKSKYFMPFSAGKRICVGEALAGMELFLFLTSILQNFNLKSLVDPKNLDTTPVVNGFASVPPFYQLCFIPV
# PostGolgi ctrl: growth inhibition of yeast control strain, primary screen, counter-screen for post-Golgi transport modulator project; efflux-deficient yeast background strain, growth absorbance A615, 16 h; inhibition, % at 10 µM; 98,000 tested, 5% active; AID 738, 2007
# CYP2C9 inhib: blockers of cytochrome P450 2C9 activity – biochemical, luminescence, ADME assay, primary screen; P11712; CYP2C9 Supersomes, luciferin-H conversion; inhibition, % at 5 µM; 96,000 tested, 20% active; AID 777, 2007;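 active means blocking of liver enzyme CYP2C9 beyond about 50% at 5 µM, limit read from the data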
# CYP2C19 activ: human CYP2C19 activators, primary screen, biochemical, luminescence | Cytochrome P450 2C19 (Homo sapiens), P33261 | recombinant CYP2C19, luciferin-H EGE luminescence; stronger effect = higher value; 0 = fully inhibited enzyme, 1 = untreated enzyme | activation factor at 5 µM | 96,000 tested, under 10 active | AID 1025, 2008;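 active means activation factor of at least 2 at 5 µM in the primary screen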;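 further: 0 = wells with 2.5 mM tranylcypromine and 1 = vehicle-only wells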
# Numbers without * were called inactive; . = no result given. Only some compounds are listed: those with a hit (about 32% of all), similar ones and a draw of the others. Unless noted, no stated cut-off is given here; in the data, active means inhibition above about 30%; inactive means the rest.
SMILES,CYP2C19 inhib,PostGolgi yeast,CYP2C9 activ,PostGolgi ctrl,CYP2C9 inhib,CYP2C19 activ
O=C(Cn1nnc2c(cnn2-c2ccc(F)cc2)c1=O)OC1CCCCC1,62*,-1,0.5,23,46,0.4
Cc1nc(CS(=O)(=O)c2ccc(Cl)cc2)cc(Sc2ccccc2Cl)n1,52*,9,0.3,18,67*,0.5
O=C(O)c1ccccc1C(=O)Nc1nccs1,-5,-18,1.1,30*,-10,1.1
COc1cccc(-n2nc(C(=O)Nc3ccc4c(c3)OCO4)c3ccccc3c2=O)c1,42,-7,0.1,13,90*,0.6
Cc1ccc(C(C#N)N2CCOCC2)cc1 (stereo not drawn),.,1,.,17,.,.
OC(c1cccs1)c1nccc2ccccc12 (stereo not drawn),19,4,1.3,-6,-34,0.8
O=C(Nc1ccccc1N1CCOCC1)c1ccccc1NS(=O)(=O)c1ccc(F)c(F)c1,37,4,0.2,15,81*,0.6
COCCCN1CN(S(=O)(=O)c2ccc(Cl)cc2)c2nc3ccccc3nc21,98*,-6,0,12,99*,0
Cc1nc(-c2cccnc2)sc1C(=O)Nc1cccc(C(F)(F)F)c1,48,11,1.9,5,-89,0.5
O=S(=O)(Nc1cccc(C(F)(F)F)c1)c1cnc[nH]1,98*,7,0,4,100*,0
Cc1nc2ccc(NC(=O)N3CCCCC3)cc2s1,14,0,1,4,-3,0.9
Cc1cccc(N=C(N2CCOCC2)P(=O)(N2CCOCC2)N2CCOCC2)c1,-3,0,0.8,3,19,1
CCOC(=O)C1CCCN(C(=O)c2cc3c(C)nc4ccccc4c3o2)C1 (stereo not drawn),22,10,1,5,-2,0.8
COC(=O)CSc1nnc(CSc2nc(C)cc(C)n2)n1Cc1ccco1,45,-4,0.9,-7,14,0.5
O=C(c1ccco1)N1CCN(C(=O)C2CCN(S(=O)(=O)Cc3ccccc3)CC2)CC1,14,-3,0.9,11,13,0.9
CCc1nnc(NC(=O)CSc2nnc(COc3ccccc3)n2-c2ccc(C)cc2)s1,0,-1,1,10,4,1
Cc1ccc(NC(=O)CS(=O)CC(=O)N(C2CCCC2)C(C)C(=O)NC2CCCCC2)cc1 (stereo not drawn),.,-5,.,-1,.,.
COc1cc(OC)c(OC)cc1/C=N/NC(=O)CC1C(=O)NN=C1C (stereo not drawn),-8,-8,1.1,3,-9,1.1
c1ccc2nc3c(cc2c1)CCCCCC3,66*,0,0.6,9,44,0.3
Cc1cc(C)cc(-n2nnnc2SCC(=O)Nc2nc(-c3ccc(F)cc3)cs2)c1,23,-2,2.2*,6,-124,0.8
CCN(CC)C(=O)COc1ccc(Br)cc1Cl,82*,-3,0.7,0,26,0.2
COc1cc(CNCCc2ccc(S(N)(=O)=O)cc2)ccc1OCc1ccc(Cl)cc1,53*,-19,0.6,16,36,0.5
COc1cccc(-c2cc(C(F)(F)F)n3ncc(C(=O)NCC4CCCO4)c3n2)c1 (stereo not drawn),46,3,0.5,3,55*,0.5
O=C(CN1CCN(c2ncc(C(F)(F)F)cc2Cl)CC1)NCCNc1ncc(C(F)(F)F)cc1Cl,-2,-2,1,85*,0,1
Cc1[nH]n(-c2ccc([N+](=O)[O-])cc2)c(=O)c1C=NCCN1CCN(C(=O)c2ccccc2)CC1,59*,1,0.3,0,65*,0.4
SMILES,CYP2C19 inhib,PostGolgi yeast,CYP2C9 activ,PostGolgi ctrl,CYP2C9 inhib,CYP2C19 activ
CCc1nnc(SCc2ccc(OC)c(Br)c2)n1N,58*,-1,1.3,-1,-27,0.4
COc1ccc(/C=C(\NC(=O)c2ccccc2)C(=O)N/N=C/c2ccncc2)cc1,.,0,0.6,-7,41,.
CCc1c(C)sc(NC(=O)c2ccco2)c1C(=O)N1CCCCC1,2,14,0.9,-3,7,1
CC1(C)Cc2c(c(N3CCOCC3)nc3snc(N)c23)CO1,-1,-6,0.7,5,35,1
Cc1cc(Cl)ccc1OCC(=O)NCCC(=O)O,-3,2,0.7,-1,27,1
COCCn1nnnc1C(c1ccc(OC)c(OC)c1)N1CCN(c2nc3ccccc3s2)CC1 (stereo not drawn),0,.,0.3,.,69*,1
Cc1ccc(CNC(=O)CCc2nc3ccccc3c(=O)[nH]2)cc1,-2,-11,0.9,0,6,1
CCCSc1nc(N)cc(=O)[nH]1,6,-4,1,1,-3,0.9
CSC(=NC#N)N1CCN(c2ccc(Cl)cc2)CC1,86*,-3,0.6,19,43,0.1
N/C(COc1cccc(C(F)(F)F)c1)=N\NC(=O)c1cccnc1Oc1ccccc1,21,-3,1.1,5,-8,0.8
Cc1cc(F)ccc1NCc1cccnc1,50*,5,1.1,5,-8,0.5
COCCn1c(SCc2cccnc2)nnc1-c1c[nH]c2ccccc12,75*,3,0.4,5,55*,0.2
CN(C(=O)CSc1nnc(-c2ccco2)o1)C1CCCCC1,2,-1,1.1,5,-9,1
CC(N=Cc1ccccc1O)c1ccccc1 (stereo not drawn),5,4,1,-4,0,0.9
C=CCNC(=S)N/N=C(\C)c1ccccn1,34,-1,0.7,20,27,0.7
O=C(CCC(=O)N(CC(=O)NC1CCCCC1)c1ccc2c(c1)OCO2)Nc1ccccn1,39,-1,0.6,8,44,0.6
CCc1cccc(NC2c3ccccc3C(=O)N2c2ccc(C)cn2)c1 (stereo not drawn),85*,1,0.5,24,50*,0.2
COc1ccccc1CNS(=O)(=O)c1ccc(NC(C)=O)cc1,77*,0,2.1*,6,-114,0.2
CCC1(COC(=O)Nc2cccc(Cl)c2)COC1,48,-3,0.9,8,8,0.5
O=C(NCc1ccc2c(c1)OCO2)C1CCN(c2ccc(S(=O)(=O)N3CCCC3)cc2)CC1,26,-1,0.4,-3,63*,0.7
O=C(c1cc2cc(Br)ccc2oc1=O)N1CCCC1,33,1,1.6,-4,-57,0.7
COCCN(Cc1cc2cccc(C)c2n2nnnc12)C(=O)C(F)(F)F,29,5,0.8,6,25,0.7
